Compound activity from PubChem.
Tb PGK inh: inhibitors of T. brucei phosphoglycerate kinase; Potency, µM (highest dose often 57.5 µM), inactives show at the top dose activity change, negative = inhibition, most hits filed as inhibitors; PGK/GAPDH coupled, Kinase-Glo luminescence, 60 min; P07378; hit rate 0.043% among 380,000; also: potency is read from the fitted curve at half-maximal effect; nearly all actives have a fitted effect of over 60% in size
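Recombinant glycosomal PGK reaction used 1,3-bisphosphoglycerate generated in-well by GAPDH (100nM final) in 100mM TEA pH 7.6, 5mM MgCl2, 0.01% Tween-20. After 60 minutes at room temperature, ATP was read by Kinase-Glo Plus luminescence end-point.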
Pin1 inhibitor: blocks the human prolyl isomerase Pin1. AID 504891. Q13526. hit rate 0.009% among 390,000. Pin1 FP peptide displacement, HiFluor488, 10 min. Potency, µM (series often up to 115 µM), inactives show top-dose activity, negative = inhibition, most hits filed as inhibitors; active = well fitted inhibition curve with a large enough effect in the polarisation, with a control signal flat, not every such curve was filed as active; inconclusive = small, poorly fitted or top-dose-only effect, or effect the other way, or a change in a side signal; inactive = no such curve, though single readings can be large or run the other way; the % refers to the polarisation; also: potency is read from the fitted curve at half-maximal effect
Target sequence (Q13526 whole entry, looked up): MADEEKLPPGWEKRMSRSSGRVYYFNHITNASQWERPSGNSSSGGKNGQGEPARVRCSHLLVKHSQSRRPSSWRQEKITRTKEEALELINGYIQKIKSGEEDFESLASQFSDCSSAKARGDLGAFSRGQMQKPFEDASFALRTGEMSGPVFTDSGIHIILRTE
PI4K2A inh: blocks human PI4K2A kinase activity. Q9BTU6. purified PI4K2A, ADP-Glo luminescence, 1 h; hits give low values. activity change, negative = inhibition, % at 76.9 µM. hit rate 0.13% among 420,000. AID 1346378; in the data active = activity change below about -50%; inconclusive = mostly about -30% to -49%;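 also: -100% = wells without enzyme as full effect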
Target sequence (Q9BTU6 whole entry, looked up): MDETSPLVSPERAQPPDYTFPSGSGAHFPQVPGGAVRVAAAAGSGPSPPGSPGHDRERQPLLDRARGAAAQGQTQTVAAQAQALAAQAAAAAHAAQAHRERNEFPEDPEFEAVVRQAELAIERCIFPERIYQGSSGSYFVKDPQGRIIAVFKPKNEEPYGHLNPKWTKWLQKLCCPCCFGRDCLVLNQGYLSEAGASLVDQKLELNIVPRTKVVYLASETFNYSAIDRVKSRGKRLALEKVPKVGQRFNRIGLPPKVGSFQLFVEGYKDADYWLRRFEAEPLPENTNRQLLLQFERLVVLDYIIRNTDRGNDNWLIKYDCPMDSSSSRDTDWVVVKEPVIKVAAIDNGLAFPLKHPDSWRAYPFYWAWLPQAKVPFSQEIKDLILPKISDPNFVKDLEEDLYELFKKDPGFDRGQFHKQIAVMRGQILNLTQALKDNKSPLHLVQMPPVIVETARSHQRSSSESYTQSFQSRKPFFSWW
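Compounds are screened against recombinant PI4K2A using PI as substrate and ATP, the latter dispensed at 300 microM. Reactions run one hour at ambient temperature before ADP-Glo detection; full inhibition defined by wells lacking enzyme.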
Tb PFK inh: inhibitors of T. brucei phosphofructokinase | Potency, µM (top dose mostly 57.5 µM), without a hit: at the highest dose activity, negative = inhibition, actives largely listed as inhibitors | T. brucei PFK, ADP-Glo luminescence | O15648 | AID 485367 | hit rate 0.17% among 330,000;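 also: potency is read from the fitted curve at half-maximal effect; 0% = uninhibited 1x PFK enzyme wells and -100% = no-enzyme wells; nearly all actives have a fitted effect of over 60% in size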
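In TEA buffer at pH 8.0 with 5 mM MgCl2, enzyme (1.25 nM) converted F6P (0.5 mM) and ATP (0.1 mM) for 45 min at room temperature. ADP product was read by luciferase luminescence.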
PI5P4Ka inh: blocks human PI5P4K alpha kinase activity; PI5P4Kalpha enzyme, ADP-Glo luminescence, 60 min; hits give low values; P48426; max response, %; hit rate 1.2% among 330,000; AID 652105; active = max response of -50% or lower; inconclusive = between -30% and -50%; inactive = -30% or higher; also: value at the top dose of about 77 µM
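Single end-point luminescence (ADP-Glo) quantified ADP from PI5P4Kalpha turnover; ATP 5 microM final, 1 h at RT, 0.1% CHAPS and 0.28 mM EGTA in HEPES pH 7.4.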
Numbers without * were called inactive; i = inactive; ? = inconclusive; . = no result given. Only a selection was taken, and hits are over-represented in it overall. Unless noted, calls follow the shape of the dose curve; as a rule, active = well fitted curve in the direction sought with a large enough effect; inconclusive = small, poorly fitted or top-dose-only effect, or another doubt; inactive = no such curve, though single readings can be large; an effect the other way counts as inactive or inconclusive. Unless noted, % is scaled to controls: 0 for no effect and ±100 for the full control effect.

SMILES | Tb PGK inh | Pin1 inhibitor | PI4K2A inh | Tb PFK inh | PI5P4Ka inh
CCC(c1nc2ccccc2[nH]1)n1c(=O)c(-c2ccco2)nc2ccccc21 (stereo not drawn) | . | . | -2 | . | ?
Cc1cc(/C=C2/C(=O)NN(c3ccccc3)C2=O)c(C)n1-c1cccc(O)c1 | -8% | ? | -17 | -7% | -56*
CCCOc1ccc2cc(-c3ccccn3)c(=O)oc2c1 | ? | -2% | -61* | -15% | ?
Cc1ccc(-c2cc(-c3ccccc3Cl)c(C#N)c(N)n2)o1 | -2% | ? | 0 | 14% | ?
N#CC1=C2SCN(Cc3ccccc3)CN2C(=O)CC1c1cccs1 (stereo not drawn) | -5% | -18% | -13 | -24% | -59*
Oc1c(Br)cc(/C=N/n2c(-c3ccccc3)n[nH]c2=S)cc1Br | -4% | -8% | 1 | 2% | -92*
COc1ccc2c(c1)N[C@@](CCN1C(=O)c3ccccc3C1=O)(c1[nH]c3ccccc3c1CCN1C(=O)c3ccccc3C1=O)C2=O | . | . | -1 | . | .
C=CCOC(=O)C1=C(C)NC(SC)=C(C#N)C1c1ccc(OCC)cc1 (stereo not drawn) | i | 4% | -5 | 4% | 14
Cc1ccccc1NC(=O)CN1C(=O)S/C(=C\c2ccc(-c3cc(C(=O)O)ccc3C)o2)C1=O | ? | ? | -9 | -19% | -79*
COc1ccccc1/C=C/C=N/NC(=O)c1cc(-c2ccco2)[nH]n1 | 2% | 16% | -2 | 7% | -72*
C=CCOc1ccc(/C=C2\SC(=S)N(NS(=O)(=O)c3ccccc3)C2=O)cc1 | -16% | -20% | -4 | 4% | -56*
Cc1cn([C@@H]2O[C@H](CO)[C@@H](O)[C@H]2F)c(=O)[nH]c1=O | . | . | 1 | . | .
O=c1c2[nH]c3ccsc3c2cnn1Cc1ccccc1F | . | -4% | . | . | .
COC(=O)[C@H]1[C@H]2C[C@@H]3c4[nH]c5cc(OC)ccc5c4CCN3C[C@H]2C[C@@H](OC(=O)/C=C/c2ccc(O)c(OC)c2)[C@@H]1OC | . | . | 1 | . | .
CCn1c(=O)n(CC(=O)N2CCCC2)c(=O)c2ccccc21 | . | . | 2 | . | .
CN(C)S(=O)(=O)c1ccc(-c2csc(N/N=C/c3ccc(O)cc3)n2)cc1 | -3% | 4% | 1 | -7% | -63*
Cc1cc(CNC(=O)CC2C(=O)NCCN2Cc2ccccc2C(F)(F)F)on1 (stereo not drawn) | 5% | ? | -2 | -5% | -1
NC1[C@H]2CN(c3nc4c(cc3F)c(=O)c(C(=O)O)cn4-c3ccc(F)cc3F)C[C@@H]12 (stereo partly drawn) | . | . | -4 | . | .
O=C(O)c1ccc(CN2C(=O)c3ccc(C(=O)O)cc3C2=O)cc1 | -1% | -1% | -1 | 1% | -58*
O=C1CCc2cc([S+](=O)([O-])Nc3ccc(N[S+](=O)([O-])c4ccc5c(c4)CCC(=O)N5)cc3)ccc2N1 | . | -2% | . | . | .
O=C1NC(=Nc2cccc(O)c2)S/C1=C\c1cccc([N+](=O)[O-])c1 | -2% | 13% | 5 | 3% | -70*
O=[S+]([O-])(c1c(F)cccc1F)N1CCN([S+](=O)([O-])c2cccc3nonc23)CC1 | . | 1% | . | . | .
S=c1[nH]nc2ccccn12 | -4% | -2% | 1 | . | -85*
O=C(/C=C/c1ccccc1Cl)NC1CCS(=O)(=O)C1 (stereo not drawn) | i | 0% | -7 | 4% | -69*
O=C(CCS(=O)(=O)c1ccc(Br)cc1)NCCc1ccccc1 | ? | -27% | -7 | -19% | -4
SMILES | Tb PGK inh | Pin1 inhibitor | PI4K2A inh | Tb PFK inh | PI5P4Ka inh
N#CN1CCC(NC(=O)c2ccc(C(F)(F)F)cc2)CC1 | . | -2% | . | . | .
COc1ccc(-c2cnc(N3CCC(C(N)=O)CC3)s2)cc1OC | . | -3% | . | . | .
NC(=S)N/N=C/c1coc2ccc(O)cc2c1=O | 0% | 0% | -12 | 8% | -72*
O=C(CSc1nc(-c2ccccc2)nc2ccc(F)cc12)Nc1cccc(C(=O)O)c1 | -13% | ? | -1 | 2% | -50*
Nc1c(C(=O)Nc2nc3ccccc3s2)sc2nc(-c3cccs3)ccc12 | -7% | ? | -63* | -2% | .
COc1ccc(OC)c(Nc2nc(=O)c3cccnc3s2)c1 | 10% | ? | -22 | -10% | -89*
CN(C)c1cccc(-c2cnc(N3CCC(c4ncc[nH]4)CC3)s2)c1 | . | -2% | . | . | .
COc1ccc(OC)c(S(=O)(=O)n2c(CN3CCOCC3)nc3ccccc32)c1 | . | . | 3 | . | .
N#Cc1cc(NC(=O)C(=O)O)c(Cl)c(NC(=O)C(=O)O)c1 | . | . | -2 | . | .
Cc1ccc(S(=O)(=O)N2CCN(c3nc(-c4ccco4)nc4ccccc34)CC2)cc1 | . | 30% | . | . | .
N#C/C(=C\c1ccc(C(=O)O)cc1)c1nc2sc3c(c2c(=O)[nH]1)CCCC3 | ? | ? | 0 | 5% | -50*
COc1ccc(CNC(=O)CSc2ccsc2[N+](=O)[O-])cc1 | i | -2% | -12 | -15% | -50*
O=C1/C(=C/c2cccnc2)SC(=S)N1NS(=O)(=O)c1ccccc1 | 3% | -6% | -7 | -20% | ?
O=C(/C=C/c1ccco1)Nc1nc(-c2ccccn2)cs1 | -10% | . | ? | 1% | -93*
COc1ccc2[nH]c3c(NCCC4=CCCCC4)ncnc3c2c1 | i | 12% | -4 | -2% | -61*
O=C(COC(=O)c1ccco1)Nc1nc2ccc([N+](=O)[O-])cc2s1 | i | 16% | -4 | 3% | -54*
NC(=O)/C(=N\OC(=O)c1ccco1)c1nc(-c2ccc(Br)cc2)cs1 | 0% | 21% | 15 | 1% | -69*
Cc1cc(C)c2c(c1)C1C=CCC1C(c1ccc(S(=O)(=O)N3CCOCC3)cc1)N2 (stereo not drawn) | i | 3% | 0 | -3% | .
COc1ccc2cc(/C=C3\SC(=S)NC3=O)c(N3CCOCC3)nc2c1 | 1% | 61% | -4 | 3% | -62*
CC(C(=O)Nc1ccc([N+](=O)[O-])cc1Cl)N1CCN(S(=O)(=O)c2cccs2)CC1 (stereo not drawn) | -4% | 2% | 0 | 0% | 4
CCCCCCCC#Cc1ccccc1/C=N/S(=O)c1ccc(C)cc1 (stereo not drawn) | 5% | ? | -5 | -21% | -100*
CC1=NN(c2ccc(N)cc2)C(=O)C1 | -14% | ? | -66* | -24% | -23
CC1=C/C(=C(/c2cc(C)c(O)c(Br)c2)c2ccccc2S(=O)(=O)O)C=C(Br)C1=O | ? | ? | ? | -30% | -65*
CCN(C[C@H]1[C@@H](c2ccc(C3=CCCC3)cc2)[C@H](CO)N1c1nc(C)c(C)s1)S(=O)(=O)c1ccccc1[N+](=O)[O-] | . | . | -1 | . | .
COc1ccc(NC(=O)/C(C#N)=C\c2ccc(Br)o2)cc1 | -24% | ? | -12 | -17% | -83*
O=C1c2ccccc2C(=O)c2c(O)c(O)cc(O)c21 | ? | ? | -14 | -10% | -106*
